Assay outcomes: PubChem BioAssay, several laboratories
Only some compounds are listed: those with a hit (about 1.4% of all), similar ones and a draw of the others.
MCL1 BIM primary: MCL1-BIM-BH3 interaction inhibition (human) | GST-MCL1 / FITC-Bim-BH3 fluorescence polarization | inhibition, % at 10.9 µM | hit rate 0.68% among 320,000 | AID 2057;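 active means inhibition above the mean inhibition of all tested compounds plus 3 SD, set per campaign, cut at about 40% in these data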;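 further: 0% = DMSO wells and 100% = unlabeled Bim-BH3 peptide control; higher means more loss of mP so more displacement of Bim peptide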
GLD-1 RNA inh: GLD-1-TGE RNA interaction inhibition (C. elegans); inhibition, % at 5.96 µM; purified GLD-1 + fluorescein TGE RNA, fluorescence polarization; Q17339; hit rate 0.44% among 320,000;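 active means percent inhibition above a per-plate cutoff, the plate mean of test compounds plus 3 SD, cut at about 30% in these data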;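 further: 0% = DMSO wells with GLD-1 and probe and 100% = wells lacking GLD-1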
Bcl-xL primary: blocks human Bcl-xL binding to Bim BH3 peptide | Q07817 | GST-Bcl-xL / FITC-Bim BH3 peptide fluorescence polarization | inhibition, % at 10.9 µM | hit rate 0.7% among 320,000;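 active means inhibition above the mean of all tested compounds plus 3 SD, cutoff set per campaign, cut at about 30% in these data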;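 further: 0% = DMSO wells and 100% = unlabeled Bim-BH3 peptide competitor; inhibitors lower millipolarization by displacing the labeled peptide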
Target sequence (Q07817 whole entry, looked up): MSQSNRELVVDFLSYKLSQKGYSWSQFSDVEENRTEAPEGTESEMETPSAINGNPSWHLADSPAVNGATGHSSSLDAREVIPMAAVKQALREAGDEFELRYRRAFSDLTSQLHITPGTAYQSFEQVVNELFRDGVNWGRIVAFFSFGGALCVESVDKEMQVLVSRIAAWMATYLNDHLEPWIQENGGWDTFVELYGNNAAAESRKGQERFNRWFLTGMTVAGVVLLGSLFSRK
EBV gp42 inh: inhibitors of Epstein-Barr virus glycoprotein 42. inhibition, % (tested at 21.74 µM). hit rate 0.42% among 220,000. AID 1085. Fluorescence polarization binding assay, mP read-out. Q1HVG2; in the data active means inhibition above about 50%
Target sequence (Q1HVG2 whole entry, looked up): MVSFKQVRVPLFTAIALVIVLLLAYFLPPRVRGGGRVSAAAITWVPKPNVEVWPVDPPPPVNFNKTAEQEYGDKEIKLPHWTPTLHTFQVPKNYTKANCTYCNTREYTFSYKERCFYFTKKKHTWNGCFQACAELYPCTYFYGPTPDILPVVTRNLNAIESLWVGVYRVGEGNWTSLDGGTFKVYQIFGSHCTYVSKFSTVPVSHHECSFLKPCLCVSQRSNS
E coli Lon inh: inhibits E. coli Lon protease; purified E. coli Lon protease, fluorescence polarization; P0A9M0; AID 602123; hit rate 0.42% among 360,000; inhibition, % at 7.94 µM; in the data active means inhibition above about 13%, passing the limit was not always enough;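 further: 0% = enzyme with probe and DMSO and 100% = no enzyme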
MEX-5 binding: C. elegans MEX-5 TCR-2 RNA binding activity; MEX-5/FITC-TCR2 RNA binding, fluorescence polarization; hits give low values; activity score (negative = inhibition of binding), % at 10 µM; AID 1832; hit rate 0.38% among 300,000;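 active means inhibition past about -25% in most replicates, and total fluorescence under double the plate's negative control median, limit read from the data; inconclusive means replicates evenly split on the limit, or fluorescence at least double controls; inactive means too little inhibition in most replicates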;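 further: 0% = DMSO and -100% = 5 µM competing unlabeled TCR2 RNA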
Starred values were filed as active, the others as inactive; ? = inconclusive; / = no result shown.

SMILES	MCL1 BIM primary	GLD-1 RNA inh	Bcl-xL primary	EBV gp42 inh	E coli Lon inh	MEX-5 binding
Cc1cccc(C)c1OCC1CNC(=O)O1 (centres undefined)	-4	3	3	/	-8	2
Cc1ccc2cc3c(N)c4c(C)ccc(C)c4nc3nc2c1	/	/	/	148*	5	-4
CCCn1c(O)c(N=Nc2ccc3ccccc3n2)c2ccccc21	-8	2	-4	63*	-10	-8
O=[N+]([O-])c1ccc(N2N=C(c3ccco3)CC2c2ccccc2)cc1 (centres undefined)	-96	-32	-58	70*	-147	-5
O=C1c2sc3nc4n(c(=O)c3c2CCC1Br)CCCCC4 (centres undefined)	36	1	30*	2	-3	0
Cc1ccccc1NC(=O)CN1C(=O)S/C(=C\c2ccc(-c3cc(C(=O)O)ccc3C)o2)C1=O	/	/	/	-68	-1	-54*
CC1(O)C(=O)C=C2C=C(C3CC3)OC=C2C1=O (centres undefined)	31	23	21	/	/	-60*
Cc1c(C#N)c2ncnc(-c3ccccc3)c2n1-c1ccccc1	8	7	7	60*	6	1
O=C(OCC(=O)c1ccc(Cl)s1)c1cncc(Br)c1	/	-4	/	/	-12	/
Cc1cc(NS(=O)(=O)c2ccc(Nc3nc(-c4sc(N)nc4C)cs3)cc2)no1	12	11	9	-8	-4	-29*
Cc1ccc(N2C(=O)C3C(C2=O)C(C(=O)c2ccc(Cl)cc2)N2CCCC32)cc1 (centres undefined)	72*	46*	73*	52*	5	-2
COc1ccc(C2C=C(c3ccccc3)Nc3nc(CCCO)nn32)cc1 (centres undefined)	30	15	30	18	/	/
COc1ccccc1NC(=O)C[n+]1ccccc1C	/	/	/	/	3	3
Cc1ccc(NC(=O)CN2C(=O)NC3(CCCCCCC3)C2=O)cc1C	-4	1	-3	/	-8	/
O=[N+]([O-])c1ccccc1S(=O)(=O)NCCSCc1ccco1	5	8	-3	/	-4	/
CCC(=O)Nc1ccc2ccccc2c1	-6	-2	1	-15	-12	2
O=C1C=CC(=O)C(C2=C3C(=O)N(CCc4ccccc4)CC(=O)N3CCC2)=C1	20	6	20	-17	/	-47*
CNC(=S)NN(c1ccccc1)c1ccccc1	14	2	5	84*	-2	2
Cc1cccn2c(=O)c3cc(C(=O)NC4CCCC4)c(=N)n(CCc4ccccc4)c3nc12	6	-7	4	/	8	-39*
COc1cccc(NC(=O)c2ccc3nc(C)sc3c2)c1	3	6	1	/	-10	1
C/C(N)=C(/C#N)C(=O)CSc1ncnc2ccccc12	3	-23	-2	-9	-14	-39*
O=C(/C=C/c1ccc(OCCCF)cc1)Nc1ccnc(-c2ccncc2)n1	4	4	8	-2	-2	-3
COc1ccc(-c2cc(C(=O)NCC3CCCO3)on2)cc1OC (centres undefined)	1	7	34*	/	1	0
CCOc1cc(C(c2c(C)[nH][nH]c2=O)c2c(C)[nH][nH]c2=O)cc([N+](=O)[O-])c1O	11	0	5	/	8	-68*
Cc1noc(/C=C/N(C)C)c1S(=O)(=O)N1CCC(C(=O)O)CC1	7	11	10	-10	-1	-30*
SMILES	MCL1 BIM primary	GLD-1 RNA inh	Bcl-xL primary	EBV gp42 inh	E coli Lon inh	MEX-5 binding
CC(/C=C1\N=C(SCc2ccccc2Cl)SC1=O)=C\c1ccccc1	6	4	6	-94	-7	?
CCOC(=O)c1ccc2ncc(C(=O)OCC)c(NCCN3CCOCC3)c2c1	34	21	25	/	-2	0
Cc1cc(=O)c(C(=O)c2ccccc2)c(C)o1	-1	6	37*	/	14	0
CCN1C(=O)[C@H]2[C@@H](c3ccc(-c4ccc(Cl)c(Cl)c4)c(OC)c3)N[C@@](Cc3ccccc3)(C(=O)OC)[C@H]2C1=O	4	-3	5	/	1	0
Nn1c(SCC(=O)NCCN2C(=O)CSC2=O)nnc1-c1ccc(OC(F)F)cc1	-10	1	-8	/	-7	0
O=C(CSc1nnc(Cc2cc(=O)[nH]c(=O)[nH]2)n1-c1ccc(F)cc1)NC1CCCC1	17	16	16	20	16*	-11
COc1ccc(S(=O)(=O)N2CCC(C(=O)NCCCc3ccccc3)CC2)cc1	7	2	6	/	1	0
N#C/C(=C\c1ccccc1)C(=O)Nc1ccccn1	-3	4	-1	/	9	3
O=C(O)c1ccccc1C(=O)N1CCN(c2ccccc2)CC1	-2	8	3	0	-6	-3
CCOC(=O)C1=C(O)/C(=C/N(C)C)N=C1C	32	23	36*	-14	5	?
CCOc1ccc(-n2ccc(=O)c(C(=O)O)n2)cc1	-3	-2	-3	/	-11	0
Cc1ccc(CN2CC[C@H]3C=CCc4cccc(c43)C2)cc1	5	11	6	/	-4	/
CCOC(=O)c1c(/N=C/c2ccc(O)cc2O)sc2c1CCC2	5	33*	8	13	/	5
CCCCC(=Nc1ccc(N)cc1)C1=C(O)C(C(=O)OC)C(C)(C)CC1=O (centres undefined)	32	8	32*	-10	5	1
CCC(CC)NC(=O)C1CCN(c2ccc(S(=O)(=O)N3CCOCC3)cc2[N+](=O)[O-])CC1	-5	-2	-1	/	-1	/
O=c1c2cc(Br)cc(Br)c2oc2nc3n(c(=O)c12)CCCS3	13	9	13	-8	/	-3
C1CCCN(c2nc3nonc3nc2N2CCCCCC2)CC1	-1	6	6	2	6	-5
O=Cc1cnc(N2CCCCC2)s1	3	3	4	112*	-10	1
CCOC(=O)C1=C(O)/C(=C\c2cc(C)n(-c3ccccc3F)c2C)N=C1C	37	29	48*	9	3	-3
O=[N+]([O-])c1ccc(Cl)c(-c2ccc(/C=N/n3cnnc3)o2)c1	3	-4	0	/	4	-1
